In ChEMBL document CHEMBL3988442, “University of Dundee, Small-Polar-MMV Screening Library” (2021):
Hit rate of the full screen: of about 48,000 compounds, about 13,000 (27%) showed an effect of 50% or more. The list shows a part of the results.

System: Wolbachia pipientis
Assay: Anti-Wolbachia Cell-Based Screen
Format: functional
Design: scale not given: in the data most compounds retested in dose-response had high values
Conditions: 5 µM

SMILES | Percent Effect [%]
O=S(=O)(CC1CCCN1S(=O)(=O)C1CC1)c1ccccc1 (stereo not drawn) | 115.6
O=C(c1ccoc1)N1CCC2(CC1)C(=O)Nc1ccccc12 | 5.078
O=C(NCCn1ccnc1)c1csc2c1CCCC2 | 1.844
Cc1ccc(N2CCC(c3[nH]ncc3Cc3ccccc3)CC2)nn1 | 27.05
Cc1[nH]c2ccccc2c1-c1ccnc(NCCN2CCCCC2)n1 | 107.1
Cn1ccnc1CCNS(=O)(=O)Cc1cccc(C#N)c1 | 3.021
CCN(CC1CCOC1)C(=O)c1ccccc1S(C)(=O)=O (stereo not drawn) | 84.82
CC(=O)NCCOc1cccc(Br)c1 | 0.6269
O=C(CN1CCCC(c2ccn[nH]2)C1)Nc1nc2c(s1)CCCC2 (stereo not drawn) | 3.48
F[C@@H]1CN(CC2CC2)C[C@@H]1OCc1nc2ccccc2[nH]1 | -1.846
CCCc1nc(C)cc(N2CCC3(CCC(=O)N(CC4CC4)C3)CC2)n1 | 5.96
Cc1ccc(C(=O)N2CC(C(N)=O)O[C@H](C)C2)c(F)c1 (stereo partly drawn) | -9.152
Cc1nnc(N2CCN(C)C3(CCC(=O)N(CCO)CC3)C2)s1 (stereo not drawn) | -2.989
Cc1c[nH]nc1C1CCCN(c2cnccn2)C1 (stereo not drawn) | 152.5
COCC1(C(=O)N2CCC(c3nccn3CC3CC3)CC2)CCC1 | 2.579
CCCC(=O)N(C)Cc1nc(N2CCCC2)ncc1-c1ccncc1.Cl | 137.6
Cc1oc(C(=O)Nc2cccc(Cl)c2C)cc1S(N)(=O)=O | 64.05
CCOc1ccc(NC(=O)NCc2cccnc2OCC)cc1 | 105.6
CCN1CC(COc2ccccc2)Oc2ncccc2S1(=O)=O (stereo not drawn) | 122.7
COCCn1cc2c(n1)C(CNCc1nccs1)OCC2.O=C(O)C(F)(F)F.O=C(O)C(F)(F)F (stereo not drawn) | 108.5
Cc1ccc(CCNc2nc(-c3ccncc3)nc3c2CCNCC3)o1 | -0.1721
CS(=O)(=O)N1CCC(c2nnc3ccc(C(=O)N4CCCC4)cn23)C1 (stereo not drawn) | -3.487
CN(CCCN1CCCC1)[C@@H]1c2ccccc2C2(CCNCC2)[C@H]1O | 1.656

SMILES | Percent Effect [%]
Cc1csc2cc(C(=O)NC3CC3)cnc12 | 125.4
Cc1cc(N2CCC(O)CC2)nc(C2CCCN2C)n1 (stereo not drawn) | 110.3
COc1cccc2c1OCC(CNC(=O)CCn1cnnn1)C2 (stereo not drawn) | -3.423
Cc1c(Br)cc2c(c1C)OCC(N(C)C)C2=O (stereo not drawn) | 95.66
CC(C)CN1CCC2(C=C(C(=O)N(C)C)c3ccccc32)CC1.O=C(O)C(F)(F)F | 90.84
COC(=O)NC1(C(=O)NCc2ccc(-c3ccn[nH]3)cc2)CCCC1 | -10.61
CN(C)C(=O)CN1CCC2(CCCN(c3ncc(F)cn3)C2)C1=O (stereo not drawn) | -17.79
CN(C)CCOCc1nnc2n1CCN(c1cnccn1)CC2 | 1.736
CN(C)C(=O)c1cccc(NC(=O)N(CCO)Cc2ccsc2)c1 | 5.648
c1ccc(N2CCCC(c3nc(-c4cccnn4)no3)C2)nc1 (stereo not drawn) | -11.75
CN(C)C(=O)COCC1CN(S(C)(=O)=O)Cc2ncn(C)c21.O=C(O)C(F)(F)F (stereo not drawn) | 94.11
CCS(=O)(=O)N1CCCC2(CCCN2Cc2cccc(F)c2)C1.O=C(O)C(F)(F)F (stereo not drawn) | -5.383
COc1ccc(CC(=O)N(C)Cc2nnc3ccccn23)cc1 | 2.883
CCC(CO)N(Cc1ccco1)C(=O)c1ccc(F)cc1Cl (stereo not drawn) | -20.92
Nc1nc(CCC(=O)N2C[C@H](c3ccccc3)[C@@H](N)C2)cs1 | -7.394
COc1ccc(C(=O)N2CCC(Oc3ccccc3C)(C(=O)O)CC2)o1 | -4.68
CC(C)C(=O)NCc1cccc(N2CCCCC2=O)c1 | -5.894
Cn1cccc1C(O)CNC(=O)COc1ccc(Cl)cc1Cl (stereo not drawn) | 19.06
Cc1cc(NC(=O)CN2CCCC(Cn3cncn3)C2)on1 (stereo not drawn) | 0.4633
CC(C)NC(=O)N1CCC2(COCc3cnc(-c4ccccc4)nc32)C1 (stereo not drawn) | -4.544
COc1ccc(NC(=O)c2cccc(CN3CCCC3C)c2)cc1OC (stereo not drawn) | 8.38
CNc1nccnc1C1CN(Cc2ccc3[nH]ccc3c2)CCO1 (stereo not drawn) | 136.6
CN(CC(=O)N(C)C1CCN(CC2CCOC2)CC1)c1ccccc1 (stereo not drawn) | -6.754

SMILES | Percent Effect [%]
Cc1ccc(C(=O)NCCCN(C)S(C)(=O)=O)c(=O)[nH]1 | -1.59
CN(CC1CC1)C(=O)c1cc2c(c(S(N)(=O)=O)c1)CCC2 | -0.6394
O=C(COCc1ccccc1)N1CCCC(n2cncn2)C1 (stereo not drawn) | 1.365
O=C(O)C(F)(F)F.O=C([C@H]1CCCO1)N1CCCC2(CCN(Cc3ccncc3)C2=O)C1 (stereo partly drawn) | 14.29
CC1CCC(N2CCC(NS(=O)(=O)CCCF)CC2)CC1 (stereo not drawn) | -1.792
O=C(CNC(=O)c1ccoc1)NC(c1ccc(F)cc1)C(F)(F)F (stereo not drawn) | 0.03163
COCC1Cn2nnc(-c3cnn(C)c3)c2CN1Cc1ccc(C)s1.O=C(O)C(F)(F)F (stereo not drawn) | -9.357
CC(C)(CO)Nc1cc(-c2cn[nH]c2)ncn1.Cl | 116.8
CC(C)(C)c1nnc(CN2CCOC(Cn3cncn3)C2)o1 (stereo not drawn) | 5.198
CC(Oc1ccccc1C#N)C(=O)NC1CC1 (stereo not drawn) | 12.68
CC(C1CCN(Cc2cnn(C)c2C2CC2)CC1)N1CCN(C)CC1 (stereo not drawn) | -5.459
CCc1nc(C2CCCN(C(=O)c3cccc4c3ccn4C)C2)no1 (stereo not drawn) | -5.539
Cc1ccc(N2CCCC3(CCN(C(=O)c4sccc4C)C3)C2)nn1 (stereo not drawn) | -21.87
c1ccc(-c2cc(CC3(NCc4ncc[nH]4)COC3)no2)cc1 | -5.291
COCCO[C@@H]1CCN(C(=O)c2ccc[nH]2)[C@H]1Cc1cnn(C)c1 | -18.74
Cc1nc2ccccc2c(=O)n1CCC(=O)N1CCNC(=O)C1 | -8.423
Cc1cnn(C2CCCN(C(=O)c3ccc4c(c3)CCC4)C2)c1 (stereo not drawn) | 100.4
COCC(=O)NCCC(=O)N1CCN(S(=O)(=O)c2ccc(Br)cc2)CC1 | 15.42
NC(=O)C(NC(=O)CSCc1ccc(Cl)s1)c1ccccc1 (stereo not drawn) | 12.02
Cc1cccc(CN2Cc3[nH]nc(COc4cccnc4)c3C2)n1.O=C(O)C(F)(F)F.O=C(O)C(F)(F)F.O=C(O)C(F)(F)F | 3.508
CCOCc1ccccc1NC(=O)NCC(C)(O)c1cccs1 (stereo not drawn) | -8.36
Cc1cccc(CN2C[C@@H]3OCCN(S(=O)(=O)N(C)C)[C@@H]3C2)c1.O=C(O)C(F)(F)F | 1.609
